Cruzain noTriton: blocks cruzain activity in detergent-free assay | actives 2.3% (n = 200,000) | P25779 | purified cruzain, Z-FR-AMC fluorescence, no detergent | Potency, µM, hits mostly inhibitors; also: nearly all actives have a fitted effect of over 40% in size
Target sequence (P25779 123-467 limits assumed): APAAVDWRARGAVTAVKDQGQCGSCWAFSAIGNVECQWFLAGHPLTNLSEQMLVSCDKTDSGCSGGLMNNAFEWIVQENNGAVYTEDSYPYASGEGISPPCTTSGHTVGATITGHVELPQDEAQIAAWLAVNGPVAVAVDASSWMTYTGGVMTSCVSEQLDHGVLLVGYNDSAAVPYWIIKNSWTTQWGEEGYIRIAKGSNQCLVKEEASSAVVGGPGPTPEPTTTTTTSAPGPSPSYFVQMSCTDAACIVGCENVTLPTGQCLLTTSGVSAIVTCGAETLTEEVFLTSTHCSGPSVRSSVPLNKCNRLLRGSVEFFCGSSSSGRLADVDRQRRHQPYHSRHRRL
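Purified cruzain at 1.5 nM, pre-incubated 15 min with compound at room temperature in 100 mM sodium acetate pH 5.5, 5 mM DTT, 0.00005% Triton X-100. Reaction started with 2 uM Z-FR-AMC; AMC fluorescence increase over 60 s gives rate.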
Cruzain inh Det: inhibitors of Trypanosoma cruzi cruzain with detergent; P25779; purified cruzain, Z-FR-AMC fluorescence, 0.01% Triton; Potency, µM, hits mostly inhibitors; actives 0.43% (n = 200,000); also: nearly all actives have a fitted effect of over 40% in size
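Sodium acetate buffer (100 mM, pH 5.5) containing 5 mM DTT and 0.01% Triton X-100 hosted 1.5 nM cruzain and test compound for 15 min at room temperature. Cleavage of 2 uM Z-FR-AMC was then tracked by fluorescence.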
Each line names hits and unclear results; the compound was inactive in the other large screens. Compounds with a hit are over-represented: about 2.5% of the library has one in this group of screens. Calls follow the shape of the dose curve; as a rule, active = well fitted curve in the direction sought with a large enough effect; inconclusive = small, poorly fitted or top-dose-only effect, or another doubt; inactive = no such curve, though single readings can be large; an effect the other way counts as inactive or inconclusive.

O=C(c1cc2sccc2n1Cc1ccccc1)N1CCCc2ccccc21	Cruzain noTriton 20µM
O=C(NC(C(=O)N/N=C/c1c2ccccc2cc2ccccc12)c1n[nH]c(=O)c2ccccc12)c1ccccc1 (configuration not stated)	Cruzain noTriton 13µM
O=C1CCCN1CCCn1cnc2c([nH]c3ccc(F)cc32)c1=O	none
COC(=O)c1cc(NC(=O)c2cc3sccc3n2Cc2ccc(Cl)cc2)cc(C(=O)OC)c1	Cruzain noTriton 7.94µM
c1coc(-c2nc(-c3ccco3)c(-c3ccco3)nc2-c2ccco2)c1	Cruzain noTriton inconclusive, Cruzain inh Det 7.94µM
COc1cc(C2=N/C(=C\c3ccccc3)C(=O)O2)cc(OC)c1OC	none
COc1ccc(NC(=O)c2cnc3sc(N4CCOCC4)nn3c2=O)c(OC)c1	none
CCOc1ccc(C2C(C#N)=C(N)N3C(=C2C#N)Sc2ccccc23)cc1 (configuration not stated)	Cruzain noTriton inconclusive
O=C(O)[C@@H]1[C@H](C(=O)O)[C@]2(Cl)C(Cl)=C(Cl)[C@@]1(Cl)C2(Cl)Cl	none
CCOC(=O)c1c(-c2ccc(OC)cc2)csc1NC(=O)CCN1C(=O)c2ccccc2C1=O	Cruzain noTriton 16µM
COc1ccc(N(C(=O)c2ccc(Cl)cc2)S(=O)(=O)c2ccc(C)cc2)cc1	none
Cc1cccc(NC(=O)C(=O)NCC(c2cccnc2)N2CCOCC2)c1 (configuration not stated)	none
O=c1[nH]c(SCc2nc3c(cnn3-c3ccccc3)c(=O)[nH]2)nc2ccccc12	none
O=C(Nc1ccc(Br)cc1)c1cc(S(=O)(=O)N2CCc3ccccc32)ccc1F	none
COc1ccc2c(c1)c1nnc(SCC(=O)N3CCCCC3C)nc1n2C (configuration not stated)	Cruzain inh Det 14µM
Cc1cccc(CSc2nc3c(c(-c4cccs4)c2C#N)CN(C)CC3)c1	none
CC/C(=N/Nc1ccccc1Cl)c1cnnc(-c2ccccc2)n1	none
COc1ccc2c(c1)c1c(c(=O)n(-c3cc(Cl)ccc3C)c(=O)n1Cc1ccc(F)cc1)n2C	none
COc1ccc(/C=C/C(=O)NCc2cn(C)nc2C)cc1COc1ccc(Cl)cc1Br	Cruzain inh Det 14µM
O=C(NCCCN1CCN(c2cccc(Cl)c2)CC1)c1ccc2nc(Cc3ccccc3)oc2c1	none
CC(=O)Nc1ccc(NC(=O)C(C)OC(=O)CNC(=O)c2sc3ccccc3c2Cl)cc1 (configuration not stated)	Cruzain noTriton 10µM, Cruzain inh Det 11µM
COc1cccc(Nc2sc(C(=O)c3ccc(F)cc3)c(N)c2C(=O)NCc2ccc(Cl)cc2)c1	none
O=C(CSc1nc2ccccc2s1)NNC(=O)Nc1ccc(Cl)c(Cl)c1	Cruzain noTriton inconclusive
CCCC/C=C/C(NC(=O)OCc1ccccc1Cl)c1ccccc1 (configuration not stated)	none
CC1CCC/C(=N\NC(=S)Nc2ccccc2)C1 (configuration not stated)	Cruzain inh Det 14.1µM
CCCCCC(=O)NCC(C)NC(=O)CCCCC (configuration not stated)	none
Cc1[nH]nc(-c2ccc(OCc3cnn(-c4ccccc4)c3)cc2O)c1Oc1ccc(F)cc1	Cruzain noTriton inconclusive
COc1cccc(NC(=O)/C(C#N)=C\c2cn(Cc3ccc(C)cc3)c3ccccc23)c1	Cruzain noTriton 7.94µM
Nc1nc(SCC(=O)O)[nH]c(=O)c1N	none
O=C(CCc1ccccc1)NC(NC(=S)Nc1cccc(Cl)c1)C(Cl)(Cl)Cl (configuration not stated)	Cruzain noTriton 7.9µM
CN1CCN(C(=O)c2ccc(C3SCC(=O)N3Cc3ccco3)cc2)CC1 (configuration not stated)	none
Cc1cccc(NC(=O)CSc2nc3ccccc3nc2N2CCCCC2)c1C	none
Cn1c(SCC(=O)Nc2sc3c(c2C#N)CCC3)nnc1C1COc2ccccc2O1 (configuration not stated)	none
CCOC(=O)c1sc(-n2[nH]c(C)cc2=O)nc1C	Cruzain inh Det inconclusive
COC(=O)COc1ccc(S(=O)(=O)N2CCc3ccccc3C2)cc1C	none
COc1ccc(C2NC(=O)c3sc(=S)n(-c4ccccc4)c3N2)cc1 (configuration not stated)	Cruzain noTriton 25.1µM
C=Cc1ccc(CN2C(=O)c3ccccc3Sc3ccc(C(=O)OCc4ccco4)cc32)cc1	Cruzain noTriton 13µM
O=C(Nc1nnc(SCC(=O)N2CCOCC2)s1)c1ccccc1Cl	none
COc1ccc(S(=O)(=O)c2c(Nc3c(C)cccc3C)sc(C(=O)c3ccc(F)cc3)c2N)cc1	Cruzain noTriton 6.31µM
CC(C)c1ccc(NC(=O)c2cc3c(=O)oc4ccccc4c3s2)cc1	none
CCN1CCc2nc3sc(C(=O)c4ccccc4)c(N)c3cc2C1	none
Cc1cc(Nc2cc(Cl)ccc2C)n2nc(Cc3ccccc3)nc2n1	none
C#C[C@]1(OC(C)=O)CC[C@H]2[C@@H]3CCC4=CC(=O)CC[C@@H]4[C@H]3CC[C@@]21C	none
CC1=CC(C)(C)n2c(O)c(N=NC(N)=S)c3c(C)ccc1c32	Cruzain noTriton 20µM, Cruzain inh Det inconclusive
CCNC(=O)c1ccc(NS(=O)(=O)c2ccccc2)cc1	none
CN1CCc2nc3sc(C(=O)c4ccc(F)cc4)c(N)c3cc2C1	none
COc1ccc(Nc2nc(C)c3ccccc3n2)cc1	none
O=C(NCCCN1CCN(c2ccccc2)CC1)c1ccc2nc(CCc3ccccc3)oc2c1	none
O=C(O)[C@@H]1[C@@H](C(=O)O)[C@@]23CCCC2=C2CC[C@@]3(C(=O)O)[C@@]3(C(=O)O)C[C@@]213	none
CCN1CC=C2C(C1)C(c1ccc(Cl)s1)C(C#N)=C(N)C2(C#N)C#N (configuration not stated)	Cruzain noTriton 25µM, Cruzain inh Det 25µM

High-throughput results as filed in PubChem.
